Assay [1] concerns the target Ribosomal protein S6 kinase alpha-6 (Homo sapiens) (UniProt Q9UK32). The settings on record: at 1 µM.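 Further: each value is a mean inhibition of RSK4 from a GSK PKIS panel screen.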
In assay [2] the target is T1, Serine/threonine-protein kinase Sgk1 (Homo sapiens) (UniProt O00141).
T1 sequence (whole entry): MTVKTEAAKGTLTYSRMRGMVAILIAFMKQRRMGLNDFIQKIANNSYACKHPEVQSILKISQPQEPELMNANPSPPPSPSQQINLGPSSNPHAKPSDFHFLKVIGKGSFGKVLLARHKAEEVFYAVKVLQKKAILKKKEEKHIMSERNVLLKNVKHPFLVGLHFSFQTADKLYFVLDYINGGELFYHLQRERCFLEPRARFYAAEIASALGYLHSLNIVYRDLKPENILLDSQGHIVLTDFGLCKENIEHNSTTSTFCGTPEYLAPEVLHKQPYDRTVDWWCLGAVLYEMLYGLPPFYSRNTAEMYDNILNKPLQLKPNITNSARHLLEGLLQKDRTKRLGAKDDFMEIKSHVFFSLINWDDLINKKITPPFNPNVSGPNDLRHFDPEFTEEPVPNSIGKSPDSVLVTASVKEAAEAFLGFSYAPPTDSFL
Conditions: at 0.1 µM.

Assay [3] deals with T1, Serine/threonine-protein kinase Sgk1 (Homo sapiens). Conditions: at 1 µM.
Assay [4] concerns the target T2, Serine/threonine-protein kinase Sgk2 (Homo sapiens) (UniProt Q9HBY8).
T2 sequence (whole entry): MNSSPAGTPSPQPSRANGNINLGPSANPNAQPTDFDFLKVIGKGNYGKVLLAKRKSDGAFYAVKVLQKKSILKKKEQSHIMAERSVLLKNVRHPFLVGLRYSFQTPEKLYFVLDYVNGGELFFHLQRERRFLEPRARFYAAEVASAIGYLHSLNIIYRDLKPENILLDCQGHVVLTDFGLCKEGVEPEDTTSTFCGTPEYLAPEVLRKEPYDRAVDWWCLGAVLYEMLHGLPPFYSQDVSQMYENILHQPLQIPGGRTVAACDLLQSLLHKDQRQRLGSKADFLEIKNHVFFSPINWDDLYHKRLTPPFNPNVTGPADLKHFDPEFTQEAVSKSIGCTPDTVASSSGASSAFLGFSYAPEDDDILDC
Conditions: at 0.1 µM.

Assay [5] has as its target T2, Serine/threonine-protein kinase Sgk2 (Homo sapiens). Conditions: at 1 µM.
The target in assay [6] is T3, Serine/threonine-protein kinase Sgk3 (Homo sapiens) (UniProt Q96BR1).
T3 sequence (whole entry): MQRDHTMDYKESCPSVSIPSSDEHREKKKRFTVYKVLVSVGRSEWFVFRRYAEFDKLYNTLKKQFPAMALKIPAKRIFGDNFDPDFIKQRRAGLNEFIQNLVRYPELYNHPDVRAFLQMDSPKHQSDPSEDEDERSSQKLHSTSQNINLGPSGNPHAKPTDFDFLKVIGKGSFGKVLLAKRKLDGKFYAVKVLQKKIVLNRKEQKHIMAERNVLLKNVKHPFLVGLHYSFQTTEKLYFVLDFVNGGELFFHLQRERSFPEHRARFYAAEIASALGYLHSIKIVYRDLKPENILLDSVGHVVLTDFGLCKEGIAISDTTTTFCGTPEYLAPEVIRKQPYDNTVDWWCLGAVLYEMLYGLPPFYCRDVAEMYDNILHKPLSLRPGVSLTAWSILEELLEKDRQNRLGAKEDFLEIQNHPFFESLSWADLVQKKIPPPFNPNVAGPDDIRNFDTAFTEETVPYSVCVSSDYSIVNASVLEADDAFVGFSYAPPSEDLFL
The settings on record: at 0.1 µM.

In assay [7] the target is T3, Serine/threonine-protein kinase Sgk3 (Homo sapiens). The settings on record: at 1 µM.
Assay [8] concerns the target 5'-AMP-activated protein kinase catalytic subunit alpha-1 (Homo sapiens) (UniProt Q13131). Conditions: at 0.1 µM.
Assay [9] has the same target. Conditions: at 1 µM.
Assay [10] has as its target 5'-AMP-activated protein kinase catalytic subunit alpha-2 (Homo sapiens) (UniProt P54646). Conditions: at 0.1 µM.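 Further: mean inhibition measured on the AMPK complex of alpha2, beta1 and gamma1 subunits.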

Chain of 5'-AMP-activated protein kinase catalytic subunit alpha-2 (Homo sapiens) (P54646 whole entry, looked up): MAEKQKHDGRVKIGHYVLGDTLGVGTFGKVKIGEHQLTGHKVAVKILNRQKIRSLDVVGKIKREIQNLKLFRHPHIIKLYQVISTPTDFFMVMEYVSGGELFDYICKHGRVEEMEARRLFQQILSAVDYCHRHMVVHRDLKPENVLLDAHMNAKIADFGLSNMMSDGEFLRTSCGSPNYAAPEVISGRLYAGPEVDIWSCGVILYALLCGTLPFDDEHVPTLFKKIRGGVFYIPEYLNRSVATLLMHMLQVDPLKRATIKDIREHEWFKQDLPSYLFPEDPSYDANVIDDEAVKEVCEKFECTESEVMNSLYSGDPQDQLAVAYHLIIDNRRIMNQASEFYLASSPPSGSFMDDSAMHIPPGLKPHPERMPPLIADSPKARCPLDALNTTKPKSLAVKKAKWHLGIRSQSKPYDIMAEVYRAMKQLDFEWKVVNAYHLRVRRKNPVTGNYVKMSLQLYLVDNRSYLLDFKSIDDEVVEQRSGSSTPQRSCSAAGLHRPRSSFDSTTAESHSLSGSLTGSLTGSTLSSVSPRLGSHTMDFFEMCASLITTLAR
Chain of Ribosomal protein S6 kinase alpha-6 (Homo sapiens) (Q9UK32 whole entry): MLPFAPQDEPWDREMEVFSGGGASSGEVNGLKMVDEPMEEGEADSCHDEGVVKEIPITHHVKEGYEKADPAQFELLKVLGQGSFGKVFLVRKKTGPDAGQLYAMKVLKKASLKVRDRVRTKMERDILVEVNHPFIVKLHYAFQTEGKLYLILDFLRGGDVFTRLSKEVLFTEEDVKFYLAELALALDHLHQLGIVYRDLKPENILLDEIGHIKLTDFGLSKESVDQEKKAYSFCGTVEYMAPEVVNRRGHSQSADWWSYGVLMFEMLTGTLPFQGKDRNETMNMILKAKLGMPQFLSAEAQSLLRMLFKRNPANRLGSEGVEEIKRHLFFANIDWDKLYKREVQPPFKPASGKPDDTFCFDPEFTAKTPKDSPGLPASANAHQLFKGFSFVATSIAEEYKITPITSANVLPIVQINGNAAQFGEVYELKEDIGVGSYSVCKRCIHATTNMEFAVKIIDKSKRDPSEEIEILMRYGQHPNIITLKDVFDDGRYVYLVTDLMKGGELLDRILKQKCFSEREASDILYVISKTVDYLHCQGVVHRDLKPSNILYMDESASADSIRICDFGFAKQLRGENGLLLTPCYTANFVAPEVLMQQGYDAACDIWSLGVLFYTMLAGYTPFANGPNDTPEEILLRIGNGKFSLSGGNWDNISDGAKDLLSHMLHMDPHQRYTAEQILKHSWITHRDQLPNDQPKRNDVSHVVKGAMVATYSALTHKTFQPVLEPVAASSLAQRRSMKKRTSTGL
Chain of 5'-AMP-activated protein kinase catalytic subunit alpha-1 (Homo sapiens) (Q13131 whole entry, looked up): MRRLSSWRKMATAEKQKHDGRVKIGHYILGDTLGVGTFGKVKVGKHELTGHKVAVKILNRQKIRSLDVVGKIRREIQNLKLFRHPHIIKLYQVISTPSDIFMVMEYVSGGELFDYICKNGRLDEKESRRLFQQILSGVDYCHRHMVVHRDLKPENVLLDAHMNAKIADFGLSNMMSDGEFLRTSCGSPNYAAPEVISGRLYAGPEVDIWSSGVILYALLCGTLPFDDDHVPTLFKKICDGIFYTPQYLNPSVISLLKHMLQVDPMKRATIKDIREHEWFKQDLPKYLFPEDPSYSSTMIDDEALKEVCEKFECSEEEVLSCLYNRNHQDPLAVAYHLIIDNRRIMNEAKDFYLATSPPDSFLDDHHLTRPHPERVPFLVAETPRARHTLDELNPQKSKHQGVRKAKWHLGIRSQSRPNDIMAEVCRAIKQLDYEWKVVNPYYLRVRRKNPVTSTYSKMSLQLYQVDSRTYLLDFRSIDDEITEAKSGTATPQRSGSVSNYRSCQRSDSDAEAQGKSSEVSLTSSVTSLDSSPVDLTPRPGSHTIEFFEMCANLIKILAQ

One may read the inhibition as the drop in the measured response relative to a control, in per cent. Take `CCN(CC)S(=O)(=O)c1ccc(OC)c(Nc2ncc(-c3ccccc3)o2)c1`: the inhibition in assay [1] is 2.89%; in assay [2], -0.03%; in [3] it was 3.29%; in assay [4], 0.96%; in assay [5], 1.93%; in [6], 4.69%. The inhibition in assay [7] is 0.56%; in assay [8] it was 1.56%; in assay [9], 3.48%; in assay [10], -5.76%.

Take `CS(=O)(=O)CCNCc1ccc(-c2ccc3ncnc(Nc4ccc(OCc5ccccc5)c(C(F)(F)F)c4)c3c2)o1`: the inhibition in assay [1] is 0.75%; in assay [2], 3.38%; in assay [3], 3.03%; in assay [4] it was 1.55%; in assay [5] it was 1.26%; in assay [6], 2.51%. In addition, the inhibition is 4.06% in assay [7], 3.06% in assay [8], 2.92% in [9] and -6.64% in [10].

`Nc1ncc(-c2cccc(S(N)(=O)=O)c2)c2scc(-c3ccc(F)c(Cl)c3)c12`: the inhibition in assay [1] is 3.24%; in assay [2] it was 2.77%; in assay [3], 2.35%; in assay [4], -0.69%; in [5], 4.55%; in assay [6], 3.54%. Besides, the inhibition in [7] is 0.56%; in assay [8], 3.66%; in assay [9] it was 4.69%; in assay [10], 0.92%.

On to `COC(=O)c1sc(-n2cnc3cc(OC)c(OC)cc32)cc1OCc1ccccc1C(F)(F)F`, for which the inhibition turned out to be 1.66% in assay [1]; 2.5% in assay [2]; 4.04% in [3]; 1.44% in assay [4]; 1.94% in assay [5]; 2.58% in assay [6]. Also, the inhibition is 1.46% in [7], 3.84% in [8], 8.18% in [9] and -0.41% in [10].

In the case of `CCN1CCC(CC(=O)Nc2n[nH]c3nnc(-c4cccc(F)c4F)cc23)CC1`, the inhibition in assay [1] was 1.38%; in [2], 0.53%; in assay [3] it was 0.29%; in [4], -3.94%; in assay [5], 1.93%; in assay [6], 0.82%. In addition, the inhibition in assay [7] stood at 4.18%; in [8], 2.47%; in assay [9], 3.36%; in assay [10], 2.36%.

In the case of `CNC(=O)c1cccc(C#Cc2cncnc2Nc2ccc(OCc3cccc(F)c3)c(Cl)c2)c1`, the inhibition in assay [1] was 0.05%; in assay [2], 1.16%; in [3] it was 0.62%; in assay [4], -0.28%; in assay [5], 0.71%; in assay [6], 0.18%. In addition, the inhibition was 1.41% in [7], 0.65% in assay [8], 2.17% in assay [9] and -3.97% in assay [10].

Consider `Nc1nc(-c2ccc(F)cc2)c(-c2ccc3ncccc3n2)s1`, for which the inhibition was determined as 3.36% in [1]; 2.87% in assay [2]; 4.24% in assay [3]; 4.24% in assay [4]; 4.34% in assay [5]; 4.05% in [6]. Further, the inhibition in assay [7] came to 3.66%; in assay [8], 3.33%; in assay [9], 5.29%; in assay [10], 1.85%.

Regarding `COc1ccc2c(-c3ccnc(Nc4cccc(OC(F)(F)F)c4)n3)cnn2n1`, the inhibition in [1] turned out to be 3.03%; in assay [2], 3.35%; in assay [3], 2.06%; in [4], 6.82%; in [5] it was 9.02%; in assay [6] it was 5.66%. The inhibition in [7] is 4.44%; in [8], 4.09%; in assay [9] it was 7.03%; in [10], -7%.

In the case of `CN1CCC(n2cnc(-c3ccc(F)cc3)c2-c2ccnc(N)n2)CC1`, the inhibition in assay [1] is 3.17%; in [2], 2.03%; in assay [3] it was 5.81%; in assay [4], 0.15%; in [5], 7.47%; in [6], 2.25%. Further, the inhibition is 2.99% in assay [7], 2.2% in [8], 7.91% in [9] and -1.23% in [10].

On to `NS(=O)(=O)c1ccc(Nc2ncc(-c3ccccc3)o2)cc1`, for which the inhibition in [1] stood at 4.32%; in [2], 2.77%; in assay [3] it was 13%; in [4] it was 2.15%; in [5], 10.4%; in [6], 1.86%. In addition, the inhibition was found to be 2.86% in assay [7], 4.14% in [8], 11.5% in [9] and 1.03% in assay [10].

As for `Cc1cccc2c1NC(=O)/C2=N\Nc1ccc(S(N)(=O)=O)cc1`, the inhibition amounted to 2.27% in assay [1]; 0.42% in assay [2]; 3.23% in assay [3]; 2.93% in assay [4]; 3.69% in [5]; 0.3% in [6]. Also, the inhibition is -0.24% in assay [7], 2.8% in assay [8], 4.3% in assay [9] and 0.95% in assay [10].

As to `CC1=C(C(=O)Nc2cc(Cl)c3[nH]ncc3c2)C(c2ccc(C(F)(F)F)cc2)CC(=O)N1` (stereo not given), the inhibition in assay [1] worked out at 36.4%; in assay [2] it was 4.9%; in [3], 17.9%; in [4], 4.31%; in assay [5], 12.5%; in assay [6] it was 8.68%. In addition, the inhibition in assay [7] stood at 34.4%; in assay [8] it was 18.4%; in assay [9], 62.2%; in assay [10], 5.35%.

Turning to `COc1ccc(CNC(=O)c2ccc(-c3cc(-c4nnc(C)o4)ccc3C)cc2)cc1`, the inhibition in assay [1] amounted to 0.1%; in assay [2], 5.7%; in [3], 6.79%; in assay [4], 4.8%; in assay [5] it was 8.78%; in assay [6] it was 7.73%. The inhibition in assay [7] came out at 8.7%; in assay [8], 0.41%; in [9], 5.85%; in assay [10], 2.84%.

As to `CCn1c(-c2nonc2N)nc2c(C#CC(C)(C)O)nc(OC[C@H](N)c3ccccc3)cc21`, the inhibition in assay [1] was 7.07%; in assay [2], 1.86%; in assay [3], 3.49%; in [4] it was 5.31%; in assay [5], 13.4%; in assay [6], 31.1%. In addition, the inhibition amounted to 57.7% in assay [7], 17.7% in assay [8], 65.7% in assay [9] and 4.97% in assay [10].

In the case of `Cc1ccc2c(-c3ccnc(Nc4ccccc4)n3)c(-c3ccc(F)cc3)nn2n1`, the inhibition amounted to 4.74% in assay [1]; 2.01% in [2]; 1.69% in assay [3]; 2.15% in assay [4]; 3.69% in [5]; 2.63% in assay [6]. The inhibition was 2.1% in assay [7], 2.48% in assay [8], 2.15% in assay [9] and 0.59% in assay [10].

Take `Clc1ccc(-c2nn3ncccc3c2-c2ccnc(Nc3ccccc3)n2)cc1`: the inhibition is 1.59% in assay [1]; 3.14% in assay [2]; 1.09% in assay [3]; 1.58% in [4]; 0.53% in assay [5]; 1.92% in assay [6]. In addition, the inhibition in assay [7] was -1.01%; in [8], 0.45%; in [9], 0.54%; in assay [10], 1.86%.
